According to the supplement of paper PMC12282887:
± gives the standard deviation of the averaged measurements.

Test system: E. coli BW25113 marRABp lux reporter
Test: promoter activity interaction Z-score (Lux/OD deviation from empty-vector control); higher = stronger promoter induction by the compound
Protocol: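 E. coli BW25113 (wild type or ΔmarA/ΔsoxS/Δrob) carrying pTU175 luxCDABE promoter reporters was grown in LB in 384-well plates at 37°C with each of 94 compounds at 4 two-fold concentrations, in biological duplicates. Luminescence and OD600 were read every 30 min for 12 h and integrated as AUC over 8 h (0-8 h WT, 1-9 h mutants). Lux AUC was divided by OD AUC; the interaction score is the residual of a Huber robust fit of each promoter against the empty-vector control, then Z-transformed per promoter.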

SMILES: COc1cc(/C=C/C(=O)CC(=O)/C=C/c2ccc(O)c(OC)c2)ccc1O [Curcumin]
- promoter activity interaction Z-score (23 µg/ml, genetic background: wild type): 0.0587 ± 1
- promoter activity interaction Z-score (23 µg/ml, genetic background: ΔmarA): 0.238 ± 0.1
- promoter activity interaction Z-score (23 µg/ml, genetic background: Δrob): 0.099 ± 0.28
- promoter activity interaction Z-score (23 µg/ml, genetic background: ΔsoxS): 0.112 ± 0.41
- promoter activity interaction Z-score (46 µg/ml, genetic background: wild type): -0.237 ± 0.12
- promoter activity interaction Z-score (46 µg/ml, genetic background: ΔmarA): 0.377 ± 0.29
- promoter activity interaction Z-score (46 µg/ml, genetic background: Δrob): -0.00179 ± 0.26
- promoter activity interaction Z-score (46 µg/ml, genetic background: ΔsoxS): -0.0875 ± 0.19
- promoter activity interaction Z-score (92.1 µg/ml, genetic background: wild type): 0.812 ± 0.01
- promoter activity interaction Z-score (92.1 µg/ml, genetic background: ΔmarA): 1.05 ± 0.41
- promoter activity interaction Z-score (92.1 µg/ml, genetic background: Δrob): 0.00921 ± 0.51
- promoter activity interaction Z-score (92.1 µg/ml, genetic background: ΔsoxS): -0.225 ± 0.28
- promoter activity interaction Z-score (184.2 µg/ml, genetic background: wild type): 0.402 ± 1
- promoter activity interaction Z-score (184.2 µg/ml, genetic background: ΔmarA): -0.341 ± 0.046
- promoter activity interaction Z-score (184.2 µg/ml, genetic background: Δrob): 0.198 ± 0.15
- promoter activity interaction Z-score (184.2 µg/ml, genetic background: ΔsoxS): -0.312 ± 0.3

SMILES: COc1ccc(CCN(C)CCCC(C#N)(c2ccc(OC)c(OC)c2)C(C)C)cc1OC (configuration not stated) [Verapamil]
- promoter activity interaction Z-score (28.4 µg/ml, genetic background: wild type): 0.257 ± 0.13
- promoter activity interaction Z-score (28.4 µg/ml, genetic background: ΔmarA): 0.21 ± 0.17
- promoter activity interaction Z-score (28.4 µg/ml, genetic background: Δrob): 0.064 ± 0.21
- promoter activity interaction Z-score (28.4 µg/ml, genetic background: ΔsoxS): -0.241 ± 0.54
- promoter activity interaction Z-score (56.8 µg/ml, genetic background: wild type): 0.22 ± 0.12
- promoter activity interaction Z-score (56.8 µg/ml, genetic background: ΔmarA): 0.273 ± 0.099
- promoter activity interaction Z-score (56.8 µg/ml, genetic background: Δrob): 0.311 ± 0.47
- promoter activity interaction Z-score (56.8 µg/ml, genetic background: ΔsoxS): 0.0416 ± 0.54
- promoter activity interaction Z-score (113.7 µg/ml, genetic background: wild type): 0.853 ± 0.13
- promoter activity interaction Z-score (113.7 µg/ml, genetic background: ΔmarA): 0.923 ± 0.54
- promoter activity interaction Z-score (113.7 µg/ml, genetic background: Δrob): 0.659 ± 0.32
- promoter activity interaction Z-score (113.7 µg/ml, genetic background: ΔsoxS): 0.193 ± 0.7
- promoter activity interaction Z-score (227.3 µg/ml, genetic background: wild type): 0.957 ± 0.16
- promoter activity interaction Z-score (227.3 µg/ml, genetic background: ΔmarA): 1.14 ± 0.38
- promoter activity interaction Z-score (227.3 µg/ml, genetic background: Δrob): 0.739 ± 0.49
- promoter activity interaction Z-score (227.3 µg/ml, genetic background: ΔsoxS): 0.385 ± 0.48
